These results are taken from PubChem BioAssay (NCI).

The panel holds about 79,000 compounds, 15% with a hit somewhere; the sample as a whole holds those more often. Values without a mark were called inactive. Active and inactive are the calls of the source. No stated cut-off is given here; in the data, active means growth inhibition above about 70%; inactive means the rest.

A short description of the experiment: NCI Yeast Anticancer Drug Screen. Data for the wt2 strain (AID 169).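 Further: 0% = growth of vehicle-treated yeast cultures.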 Conditions: S. cerevisiae wt2 strain growth inhibition, active compounds read high. As to the method:
Growth inhibition of yeast strains with defined genetic alterations is measured as a screen for potential anti-cancer activity. Selected strains with alterations in DNA damage repair or cell cycle control were exposed to compounds and growth inhibition was measured relative to vehicle treated controls. The strain used in this assay is wt2

For `Cc1ccc(C(C)C)c(C(=C2C=CC(=[N+](C)C)C=C2)c2c(C(C)C)ccc(C)c2O)c1O`, the growth inhibition by setting is: (at 1.2 µM) 1%; (at 3.7 µM) -1%; (at 11.0 µM) 97% (active); (at 33.0 µM) 94% (active); (at 100.0 µM) 83% (active).

Regarding `Cc1ccc(P(c2ccc(C)cc2)c2ccc(C)cc2)cc1`, the growth inhibition reads like this: (at 1.2 µM) -17%; (at 3.7 µM) -15%; (at 11.0 µM) -15%; (at 33.0 µM) 5%; (at 100.0 µM) 13%.

Regarding `CC1(C)CC(=O)C(C(CC(c2ccccc2)c2cc3c(cc2O)OCO3)C2=C(O)CC(C)(C)CC2=O)=C(O)C1` (stereo not given), the growth inhibition by setting is: (at 1.2 µM) -4%; (at 3.7 µM) -5%; (at 11.0 µM) 21%; (at 33.0 µM) 88% (active); (at 100.0 µM) 88% (active).

Regarding `CCSc1c2ccccc2c(-c2nc(F)nc(F)n2)n1CCc1ccccc1`, the growth inhibition (at 1.2 µM) was -1%; the growth inhibition (at 3.7 µM) is -2%; the growth inhibition (at 11.0 µM) is 4%; the growth inhibition (at 33.0 µM) is 77% (active); the growth inhibition (at 100.0 µM) was 98% (active).

For the compound `Cn1c(COc2ccc(/C=N/NC(=O)CCC(=O)N/N=C/c3ccc(OCc4c[n+]5ccccc5n4C)cc3)cc2)c[n+]2ccccc12`, the growth inhibition is, setting by setting: (at 1.2 µM) 4%; (at 3.7 µM) 5%; (at 11.0 µM) 8%; (at 33.0 µM) 12%; (at 100.0 µM) 99% (active).

`CN(C)CCNC(=O)c1cccc2nc3c(ccc4ccccc43)nc12`: the growth inhibition was -2% (at 1.2 µM); 6% (at 3.7 µM); -2% (at 11.0 µM); 13% (at 33.0 µM); 92% (active) (at 100.0 µM).

Turning to `CCN(CC)CCSc1c2ccccc2nc2cc(NCC(=O)Nc3ccccc3-c3ccccc3NC(=O)CNc3ccc4c(SCCN(CC)CC)c5ccccc5nc4c3)ccc12`, the growth inhibition is -5% (at 1.2 µM); -3% (at 3.7 µM); 2% (at 11.0 µM); 48% (at 33.0 µM); 96% (active) (at 100.0 µM).

As to `Nc1ccc2cc(Br)c3ccccc3c2c1`, the growth inhibition was -1% (at 1.2 µM); 0% (at 3.7 µM); -3% (at 11.0 µM); 2% (at 33.0 µM); 80% (active) (at 100.0 µM).
